In PubChem BioAssay (NCATS):
Results filed as inconclusive are left out. Activity calls are given as the source filed them. Calls follow the shape of the dose curve; as a rule, active = well fitted cell-killing curve with a large enough effect; inconclusive = small, poorly fitted or top-dose-only effect, or effect the other way; inactive = flat fitted curve, though single readings scatter.

What was measured:
Assay in all cases: Primary qHTS to identify gynecologic anti-cancer compounds using libraries of approved drugs and bioactive compounds (AID 1345084); also: nearly all actives have a fitted effect of over 55% in size
Conditions in all cases: Gynecologic cancer cell panel viability, ATPlite luminescence, 48 h; series mostly up to 57.5 µM
[1] = tested on: PA-1
Method in brief: (§1)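 Cell viability after 48 h drug treatment, ATPlite luminescence readout; five doses.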

[2] = tested on: SKOV3
Method in brief: as §1

[3] = tested on: Tov-21-G
Method in brief: as §1

[4] = tested on: Tov112D
Method in brief: as §1
% is scaled to controls: 0 for no effect and ±100 for the full control effect; potency is read from the fitted curve at half-maximal effect.

O=C(C(Cc1cccc(C(F)(F)F)c1)NS(=O)(=O)c1cc(F)c2c(c1)CCNC2)N1CCCC1 (stereo not drawn)
inactive: Potency [1] | Potency [2] | Potency [3] | Potency [4]

COC(=O)c1ccc2c(c1)nc(NC(=O)c1ccccc1)n2CCCc1ccccc1
inactive: Potency [1] | Potency [2] | Potency [3] | Potency [4]

C=C(C)C1CCC2(C(=O)O)CCC3(C)C(CCC4C5(C)C(C=O)C(O)C(C)(C)C5CCC43C)C12 (stereo not drawn)
inactive: Potency [1] | Potency [2] | Potency [3] | Potency [4]

Cc1cc(C)nc(SCC(=O)Nc2ncc(Cc3cccc4ccccc34)s2)n1
inactive: Potency [1] | Potency [2] | Potency [3] | Potency [4]

C=C1C(=O)OC2C3=C(C)C(=O)CC3C(C)CC(O)C12 (stereo not drawn)
inactive: Potency [1] | Potency [2] | Potency [3] | Potency [4]

CC1(C)OC[C@H](NC(=O)Nc2ccc(Br)cc2Br)[C@H](c2ccccc2)O1
inactive: Potency [1] | Potency [2] | Potency [3] | Potency [4]

Cc1nc(NC(=O)N2CCC[C@H]2C(N)=O)sc1-c1ccnc(C(C)(C)C(F)(F)F)c1
inactive: Potency [1] | Potency [3] | Potency [4]
active: Potency [2] 12.6 µM

CCCNCCc1ccc(NS(=O)(=O)c2ccc(OC(F)(F)F)cc2)cc1
inactive: Potency [1] | Potency [2] | Potency [3] | Potency [4]

CC(=O)OC1CC(O)(C(C)C)C2C(OC(=O)c3ccc(O)cc3)C=C(C)C(=O)CC12C (stereo not drawn)
inactive: Potency [1] | Potency [2] | Potency [3] | Potency [4]

C[C@@H]1O[C@@H](O[C@H]2[C@H](O[C@H]3CC[C@@]4(C)C(CC[C@]5(C)C4C=C[C@]46OC[C@@]7(CCC(C)(C)C[C@H]74)[C@@H](O[C@@H]4O[C@@H](C)[C@H](O)[C@@H](O)[C@H]4O)C[C@]65C)[C@]3(C)CO)O[C@H](CO)[C@@H](O)[C@@H]2O[C@@H]2O[C@H](CO)[C@@H](O)[C@H](O)[C@H]2O)[C@H](O)[C@H](O)[C@H]1O (stereo partly drawn)
inactive: activity change, negative = cytotoxicity [1] 2.51% [at 11.6 µM] | activity change, negative = cytotoxicity [2] -8.52% [at 11.6 µM] | activity change, negative = cytotoxicity [3] -2.59% [at 11.6 µM] | activity change, negative = cytotoxicity [4] -0.84% [at 11.6 µM]

CN(C)[C@@H]1CCc2[nH]c3ccc(NC(=O)c4ccc(F)cc4)cc3c2C1
inactive: Potency [1] | Potency [2] | Potency [3] | Potency [4]

CC(C)=CCC/C(C)=C/COCC1OC(n2ccc(=O)[nH]c2=O)C(O)C1O (stereo not drawn)
inactive: Potency [1] | Potency [2] | Potency [3] | Potency [4]

CC1(C)Oc2ncnc(N)c2N=C1c1ccc(C23CCC(CC(=O)O)(CC2)CC3)cc1
inactive: Potency [1] | Potency [2] | Potency [3] | Potency [4]

O=C(Nc1cc(C(F)(F)F)cc(C(F)(F)F)c1)c1cnc(Cl)nc1C(F)(F)F
inactive: Potency [1] | Potency [2] | Potency [3] | Potency [4]

COc1ccc2cc(-c3cc(-c4cc(Cl)cc(Cl)c4)nn3C(C)c3ccc(C(=O)NCCC(=O)O)cc3)ccc2c1 (stereo not drawn)
inactive: Potency [1] | Potency [2] | Potency [3] | Potency [4]

COc1cc2c(c(OC)c1CC=C(C)C)C[C@H](c1ccc(O)c(CC=C(C)C)c1O)CO2
inactive: Potency [1] | Potency [2] | Potency [3] | Potency [4]

C=C1[C@H]2CC[C@H](C(=O)O)[C@@]23CC[C@H](C3)C1(C)C
inactive: Potency [1] | Potency [2] | Potency [3] | Potency [4]

CC(C)(C)c1ccc(C(=O)Nc2cc(Cl)c(Br)cc2C(=O)O)cc1
inactive: Potency [1] | Potency [2] | Potency [3] | Potency [4]

CC(C)=CCCC1(C)C2CCC1(C)C(O)C2 (stereo not drawn)
inactive: Potency [1] | Potency [2] | Potency [3] | Potency [4]

C#CCOc1ccc2c(c1)c(-c1ccc(C(C)C)cc1)nc(=O)n2C(C)C
inactive: Potency [1] | Potency [2] | Potency [3] | Potency [4]

c1cc(-c2cnn3cc(-c4ccc(N5CCNCC5)cc4)cnc23)c2cccnc2c1
inactive: Potency [1] | Potency [2] | Potency [3] | Potency [4]

C[C@@H]1C[C@H]2O[C@@]3(O[C@@H]2C(C)(C)O)C(O)[C@@]2(C)C4CCC5C(C)(C)[C@@H](O[C@H]6OC[C@H](O)[C@@H](O)[C@@H]6O)CC[C@@]56C[C@@]46CC[C@]2(C)C13 (stereo partly drawn)
inactive: Potency [1] | Potency [2] | Potency [3] | Potency [4]

COc1ccc(N2CCN(C(=O)c3cc4c(s3)-c3ccccc3S(=O)(=O)C4)CC2)cc1
inactive: Potency [1] | Potency [2] | Potency [3] | Potency [4]

CCc1ccccc1OC[C@@H](O)CN[C@H]1CCCc2ccccc21
inactive: Potency [1] | Potency [2] | Potency [3] | Potency [4]

CC1(NC(=O)c2ccc(C#Cc3cccc(F)c3)cn2)COC1
inactive: Potency [1] | Potency [2] | Potency [3] | Potency [4]

COc1ccc(C(=O)Nc2c(Cl)cncc2Cl)cc1OC1CCCC1
inactive: Potency [1] | Potency [2] | Potency [3] | Potency [4]

CC(=O)OC1CC(C)C2(CCC3(CC(=O)OC3O)O2)C2(C)CCCC(C)(C)C12 (stereo not drawn)
inactive: Potency [1] | Potency [2] | Potency [3] | Potency [4]
